# Many of the other results were omitted from the sample, so hits are more common in it than they were.
# Methyltransferases: Primary Screen for Target Class Profiling of Small Molecule Inhibitors of Methyltransferases. purified enzyme, MTase-Glo SAH luminescence; stronger effect = lower value. calls only at 40 µM. hit rate 3.9% among 25,000. AID 1745853, 2022; call rule not given here
#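 Each enzyme was reacted with SAM and its substrate, with compounds tested once at 40 uM; SAH formed was read by MTase-Glo luminescence.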
# Numbers without * were called inactive; i = inactive; + = active, no number; ! = not confirmed by another sample. On the % scale 0 is the no-effect control and ±100 the full control effect.
SMILES,Methyltransferases
CCC(C)NC(=O)c1ccc2c(=O)n(C)c3nnc(SCC(N)=O)n3c2c1 (configuration not stated),i
CC(C)CCNC(=O)C1(C)Cn2c(cc3ccccc32)C(=O)N1Cc1ccco1 (configuration not stated),i
Cc1cccc(NC(=O)Cn2nc3n(C(C)C)c(=O)c4ccc(C(=O)NCC(C)C)cc4n3c2=O)c1,i
CCc1ccc(CN2C(=O)c3cc(-c4ccccc4)nn3CC2(C)C(=O)NCCCOC)cc1 (configuration not stated),i
CC(C)Cn1c(=O)c2ccc(C(=O)NC(C)C)cc2n2c(SCC(=O)c3ccc(F)cc3)nnc12,i
COc1cc(/C=N\NC(=O)c2ccc3c(c2)OCO3)ccc1OCc1ccccc1,+
C[S+](=O)([O-])N1CC2(CCN(Cc3ccc(Cl)cc3)C2)Cc2ccccc21 (configuration not stated),i
Cc1noc(C)c1CCNC(=O)c1ncn2c1C(=O)N(C1CC1)C(C)(C(=O)NCc1ccccc1Cl)C2 (configuration not stated),i
CCc1ccc(C(=O)NC(Cc2c[nH]c3ccccc23)C(=O)OCC(=O)c2ccc(C)cc2)cc1 (configuration not stated),i
CC(C)C(=O)N(Cc1ccco1)S(=O)(=O)c1ccc2c(c1)n(C)c(=O)n2C,i
COc1ccc(CCN2C(=O)c3cc4ccccc4n3CC2(C)C(=O)NCc2ccccc2OC)c(OC)c1 (configuration not stated),i
Cc1ccc(NC(=O)CSc2nnc3n(CC(C)C)c(=O)c4ccccc4n23)cc1C,i
CC(CCC1C(C(=O)O)=CC(=O)CC1(C)C)O[C@@H]1O[C@H](CO)[C@@H](O)[C@H](O)[C@H]1O (some centres not stated),+
CCOC(=O)c1cc2n(n1)CC(C)(C(=O)NCc1ccccc1OC)N(c1ccc(C)cc1C)C2=O (configuration not stated),i
CN(Cc1ccccc1)C(=O)CN(C)S(=O)(=O)c1ccc2[nH]c3c(c2c1)CCCC3,i
O=c1c(-c2ccc(O)cc2)coc2cc(O)cc(O)c12,i
O=C(NC1CCCC1)c1ccc2c(=O)n(Cc3ccccc3)c3nn(Cc4cccc(F)c4)c(=O)n3c2c1,i
CCc1cc2c(cc3n2CC(C)(C(=O)NC2CCC(C)CC2)N(Cc2cccc(Cl)c2)C3=O)s1 (configuration not stated),i
CC(=O)OC/C(=C/C(=O)O)CC[C@@H]1C(C)=CC(=O)[C@@H]2C(C)(C)CCC[C@@]12C,+
O=C(C1CCCN1[S+](=O)([O-])c1cccc(C(F)(F)F)c1)N1CCC(c2nc3ccncc3[nH]2)C1 (configuration not stated),i
CC(=O)c1c(C)cc(O[C@@H]2O[C@H](CO)[C@@H](O)[C@H](O)[C@H]2O)cc1O,i
COc1ccc(OC)c(S(=O)(=O)N2CCC3(CC2)CC(CC(=O)N2CCOCC2)CCO3)c1 (configuration not stated),i
CCCC1CCC(c2ccc(C(=O)COC(=O)C(Cc3c[nH]c4ccccc34)NC(=O)c3ccc(CC)cc3)cc2)CC1 (configuration not stated),i
CC1(C(=O)NC2CCCCCC2)Cn2c(nc3ccccc32)C(=O)N1Cc1ccccn1 (configuration not stated),i
COc1cc(O)cc(/C=C/c2cccc(O)c2)c1,i
SMILES,Methyltransferases
O=C1NC(=O)C(c2c[nH]c3ccccc23)=C1c1c[nH]c2ccccc12,+
CCc1cc2c(cc3n2CC(C)(C(=O)NC2CCCCCC2)N(CCN2CCOCC2)C3=O)s1 (configuration not stated),i
C=C1C(=O)O[C@@H]2/C=C(\C)CC/C=C(/C=O)[C@H](OC)[C@@H](OC(=O)C(C)C)[C@@H]12,i
COc1cc2c(Oc3ccc(NC(=O)C4(C(=O)Nc5ccc(F)cc5)CC4)cc3F)ccnc2cc1OCCCN1CCOCC1,i
CC1CCC(NC(=O)C2(C)Cn3c(nc4ccccc43)C(=O)N2Cc2ccc3c(c2)OCO3)CC1 (configuration not stated),i
CC1(C(=O)NCc2ccccc2)Cn2nc(-c3ccccc3)cc2C(=O)N1Cc1ccccc1Br (configuration not stated),i
CCN(CC)CCCNS(=O)(=O)c1ccc2[nH]c(=O)[nH]c2c1,i
CN1C(=O)c2cc(C(=O)NCCCN3CCOCC3)nn2CC1(C)C(=O)NCc1ccc(F)cc1 (configuration not stated),i
COc1cc(OC)cc(C(=O)NCC2CCCN(Cc3cc4ccccc4o3)C2)c1 (configuration not stated),i
c1cc(CN2CCCCC2)cc(OCCCNc2nc3ccccc3s2)c1,+
Cc1ccc(CN2C(=O)c3nc4ccccc4n3CC2(C)C(=O)NC2CCCC(C)C2C)cc1 (configuration not stated),i
COC(=O)C1=CO[C@@H](O[C@@H]2O[C@H](CO)[C@@H](O)[C@H](O)[C@H]2O)[C@H]2[C@@H]1CC(OC)O[C@@H]2C (some centres not stated),+
O=C(Cn1c(=O)oc2cc(S(=O)(=O)N3CCCC3)ccc21)NCCc1ccc(Cl)cc1,i
CCN(Cc1ccccc1)C(=O)CN(C)S(=O)(=O)c1ccc2[nH]c3c(c2c1)CCCC3,i
CC1(C(=O)NC2CCCCCC2)Cn2c(ccc2-c2ccco2)C(=O)N1CCc1ccc(Cl)cc1 (configuration not stated),i
CCS(=O)(=O)N(Cc1cccnc1)c1cccc(-c2ccc(C#N)cc2)c1,i
CC1CCC(NC(=O)C2(C)Cn3c(ccc3-c3ccco3)C(=O)N2CCc2ccc(Cl)cc2)CC1 (configuration not stated),i
Cc1ccc(CCNC(=O)CCCn2ccc3cc(S(=O)(=O)N4CCCC4)ccc32)cc1,i
CN1C(=O)c2cc(C(=O)N3CCN(C4CCCCC4)CC3)nn2CC1(C)C(=O)NC1CCCCCC1 (configuration not stated),i
COc1ccc(-c2cc3n(n2)CC(C)(C(=O)NCc2ccccc2OC)N(c2ccc(F)cc2C)C3=O)cc1 (configuration not stated),i
Cc1ccc(NC(=O)Cn2nc3n(Cc4ccccc4)c(=O)c4ccccc4n3c2=O)c(C)c1,i
c1cc(N[C@@H]2CCNC2)nc(-c2cnc3ccc(-c4cn[nH]c4)cn23)c1,+
C=CCn1c(=O)c2ccc(C(=O)NC(C)CC)cc2n2c(=O)n(CC(=O)Nc3cccc(C)c3)nc12 (configuration not stated),i
CCN(CC)CCCC(C)Nc1c2ccc(Cl)cc2nc2ccc(OC)cc12 (configuration not stated),+!
CN(C(=O)Cn1nc2n(C)c(=O)c3ccc(C(=O)NC4CCCC4)cc3n2c1=O)c1ccccc1,i
CC(C)(O)C1CC=C(C(=O)OC[C@H]2O[C@@H](OC(=O)C3=CCC(C(C)(C)O)CC3)[C@H](O)[C@@H](O)[C@@H]2O)CC1 (some centres not stated),+
Cc1ccc(CNC(=O)c2ccc3c(=O)[nH]c4c(C(=O)NC(C)C)sc(=S)n4c3c2)cc1,+
CN1CCN(Cc2nnc(C(=O)N3CCC[C@@H]3c3ccc(Br)cc3)n2Cc2ccccc2)CC1,i
CCCC1c2cccn2CCN1C(=O)NC1CCCCC1 (configuration not stated),i
Cc1ccc(NC(=O)CSc2nnc3n(CC(C)C)c(=O)c4ccc(C(=O)NCC(C)C)cc4n23)cc1,i
